The values below come from PubChem BioAssay AID651658 (Broad Institute, 2012).

The whole screen tested about 340,000 compounds, of which about 5,100 (1.5%) were called active.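 The calls were made as follows: active = mean Tm shift, scaled 0 neutral to 100 positive control, at about 1.3% or above, every replicate too (limit read from the data); inconclusive = no clear call, values can overlap the other calls; inactive = the rest.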 Shown is part of a subset that was picked to be rich in actives.

This experiment deals with Fibroblast growth factor 22 (Homo sapiens) (UniProt Q9HCT0). As to the kind of experiment: FGF22 ligand-induced thermal stabilization – biophysical, thermal shift, single point, FGF22 synaptogenesis inhibitor project, primary screen (AID 651658). The note with it: recombinant FGF22 thermal shift, SYPRO orange fluorescence; at 9.99 µM; hits give high values; percent of sucrose octasulfate shift, DMSO zero.
Chain of Fibroblast growth factor 22 (Homo sapiens) (Q9HCT0 whole entry, looked up): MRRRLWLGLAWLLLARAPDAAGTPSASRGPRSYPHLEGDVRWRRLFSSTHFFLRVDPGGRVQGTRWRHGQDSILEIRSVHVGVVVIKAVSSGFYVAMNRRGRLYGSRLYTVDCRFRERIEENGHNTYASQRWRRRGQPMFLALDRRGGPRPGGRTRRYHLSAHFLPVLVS
Regarding `CC(=O)Nc1ccccc1-c1cn(CC(=O)N2CCOCC2)nn1`, the activity (Tm shift, normalised) was -0.164% (inactive).

For the compound `CN1C(=O)c2cc(NC(=O)c3ccccc3)ccc2OC[C@H]2O[C@@H](CC(=O)O)CC[C@@H]21`, the activity (Tm shift, normalised) is -0.04% (inactive).

With `Cc1ccc(C(=O)Nc2nc3ccc(Cl)cc3s2)o1`, the activity (Tm shift, normalised) was 0.029% (inactive).

Regarding `O=C(Cc1cccnc1)N[C@H]1CC[C@H](CCn2cc(-c3ccccc3F)nn2)O[C@H]1CO`, the activity (Tm shift, normalised) is 8.31% (active).

Regarding `C[C@@H]1CCCCO[C@H](CN(C)C(=O)Nc2ccc(C(F)(F)F)cc2)[C@@H](C)CN([C@@H](C)CO)C(=O)c2cc(NC(=O)Nc3cccc4ccccc34)ccc2O1`, the activity (Tm shift, normalised) was -0.177% (inactive).

Regarding `CN(C)CCNC(=O)Cc1ccc([N+](=O)[O-])cc1`, the activity (Tm shift, normalised) was 0.505% (inactive).

On to `O=C1C=CCCN1C(=O)/C=C/c1ccc(F)cc1`, for which the activity (Tm shift, normalised) is 1.39% (active).

With `CCC(=O)N(C)C[C@@H]1Oc2ncc(C#CCc3ccccc3)cc2C(=O)N([C@H](C)CO)C[C@H]1C`, the activity (Tm shift, normalised) is -0.313% (inactive).

Consider `CCNC(=O)C[C@@H]1CC[C@@H](NC(=O)NC2CCCCC2)[C@H](CO)O1`, for which the activity (Tm shift, normalised) was -0.281% (inactive).

Regarding `O=C(NCc1ccccc1)[C@H]1CCCN1C(=O)[C@H]1CCCN1C(=O)N1CCOCC1`, the activity (Tm shift, normalised) is 0.083% (inactive).

Consider `O=C(Nc1c2c(nc3ccccc13)CCCC2)c1ccccc1Br`, for which the activity (Tm shift, normalised) was 44.2% (active).

Consider `CCC(C)(C)NC(=O)C(c1cccc(OC)c1OC)N(CC(C)C)C(=O)CCC(=O)Nc1cc(C)on1` (configuration not stated), for which the activity (Tm shift, normalised) was 43% (active).

As to `O=C(CCN1CCCCC1)N[C@H]1CC[C@H](CCNS(=O)(=O)c2ccc(F)cc2)O[C@@H]1CO`, the activity (Tm shift, normalised) was 0.837% (inactive).

Take `O=C(c1cccnc1)N1CC(=O)N2[C@H](C1)[C@H](c1ccc(-c3ccccc3F)cc1)[C@@H]2CO`: the activity (Tm shift, normalised) is 0.042% (inactive).

As to `Cc1ccc(OCCCC(=O)Nc2ccc(S(=O)(=O)Nc3cc(C)nc(C)n3)cc2)cc1`, the activity (Tm shift, normalised) is -0.115% (inactive).

On to `COc1ccc(C(=O)COC(=O)c2c(C)noc2C)cc1Cl`, for which the activity (Tm shift, normalised) was 44% (active).

For the compound `Cc1ccc(S(=O)(=O)NCC(=O)NNC(=O)c2ccc(Br)cc2)cc1C`, the activity (Tm shift, normalised) was 43.7% (active).

Turning to `O=C(NCCc1ccccc1)c1c[nH]c2ccc(F)cc2c1=O`, the activity (Tm shift, normalised) was 0.52% (inactive).

For the compound `COc1cccc(-c2ccc(CC[C@H]3O[C@H]4CC[C@@H](CO)O[C@H]4C[C@@H]3NS(C)(=O)=O)cc2)c1`, the activity (Tm shift, normalised) was -0.835% (inactive).

Consider `O=C(C[C@H]1CC[C@H]2[C@@H](COC[C@@H](O)CN2S(=O)(=O)c2cccc(Cl)c2)O1)NC1CCCC1`, for which the activity (Tm shift, normalised) was -0.093% (inactive).

As to `COc1ccc(Cc2nnc(SCC(=O)c3cccc([N+](=O)[O-])c3)n2C)cc1`, the activity (Tm shift, normalised) is 0.217% (inactive).

As to `C[C@@H]1CN([C@H](C)CO)C(=O)c2cc(C3=CCCC3)cnc2O[C@@H]1CN(C)C(=O)Nc1ccc(F)cc1`, the activity (Tm shift, normalised) was -0.106% (inactive).

For `CCCNC(=O)N1C[C@@H](O)COC[C@H]2O[C@H](CC(=O)NCCCN3CCOCC3)CC[C@@H]21`, the activity (Tm shift, normalised) was -0.348% (inactive).

Consider `Cc1nc(Cl)c(C#N)c2c1CCCC2`, for which the activity (Tm shift, normalised) was -0.106% (inactive).

`O=S(=O)(c1ccccc1)N(Cc1cccc(F)c1)c1ccccc1`: the activity (Tm shift, normalised) is -0.239% (inactive).

Take `O=S(=O)(Nc1ccc2nc(N3CCOCC3)sc2c1)c1ccccc1`: the activity (Tm shift, normalised) was -0.216% (inactive).

On to `Cn1c(SCC(=O)Nc2nccs2)nnc1-c1cccnc1`, for which the activity (Tm shift, normalised) was -0.089% (inactive).

In the case of `CN(C)C(=O)C[C@H]1CC[C@H](NC(=O)NC2CCCC2)[C@@H](CO)O1`, the activity (Tm shift, normalised) is -0.127% (inactive).

As to `COc1cc(C(=O)OCc2cc(=O)n3ccsc3n2)ccc1OC(C)C`, the activity (Tm shift, normalised) was 0.144% (inactive).

Regarding `O=C(N[C@@H]1CC[C@@H](CC(=O)N2CCc3ccccc3C2)O[C@H]1CO)C1CCC1`, the activity (Tm shift, normalised) is -0.096% (inactive).

As for `CC(C)c1ccc(C2C(C#N)=C(N)Oc3c2oc(CO)cc3=O)cc1` (configuration not stated), the activity (Tm shift, normalised) was -0.049% (inactive).

In the case of `Cc1nnc(Nc2ccccc2F)s1`, the activity (Tm shift, normalised) is 0.041% (inactive).

As to `COCCN(C(=O)C(C)C)c1nnc(-c2ccc(C(C)(C)C)cc2)s1`, the activity (Tm shift, normalised) was 1.53% (active).

As for `Cc1ccc(NNC(=O)c2cccs2)cc1Cl`, the activity (Tm shift, normalised) is -0.036% (inactive).

In the case of `CCS(=O)(=O)N1CCC2(CC1)CN(Cc1ccc3c(c1)OCO3)[C@H](CO)c1[nH]c3cc(OC)ccc3c12`, the activity (Tm shift, normalised) is 0.042% (inactive).

As for `CC(=O)N1c2ccc(S(=O)(=O)N3CCC(C(=O)NCc4ccc(F)cc4)CC3)cc2CC1C` (configuration not stated), the activity (Tm shift, normalised) is 1.48% (active).

`CNC(=O)C[C@H]1CC[C@H]2[C@H](COc3ccc(NC(=O)c4cc(C)on4)cc3C(=O)N2C)O1`: the activity (Tm shift, normalised) is -0.057% (inactive).

Consider `CCCNC(=O)N(C)C[C@@H]1Oc2cc(-c3ccccc3)ccc2S(=O)(=O)N([C@H](C)CO)C[C@H]1C`, for which the activity (Tm shift, normalised) is -0.206% (inactive).

With `C[C@@H]1CN([C@@H](C)CO)S(=O)(=O)c2ccc(/C=C/c3ccccc3)cc2O[C@H]1CN(C)C(=O)C1CC1`, the activity (Tm shift, normalised) is -0.835% (inactive).

With `O=C(NC[C@@H]1[C@@H](c2ccccc2)[C@H](CO)N1C(=O)Cc1cccnc1)C1CC1`, the activity (Tm shift, normalised) was -1.07% (inactive).

`COCC(=O)N1CC(=O)N2[C@H](CO)[C@@H](c3ccc(-c4ccccc4F)cc3)[C@H]2C1`: the activity (Tm shift, normalised) is -0.341% (inactive).

Take `Cc1cc(C)n(-c2nnc(N3CCN(c4ccccc4)CC3)nn2)n1`: the activity (Tm shift, normalised) is 0.536% (inactive).

For `C[C@@H]1CN([C@@H](C)CO)S(=O)(=O)c2ccc(-c3ccc(C#N)cc3)cc2O[C@H]1CN(C)Cc1ccccn1`, the activity (Tm shift, normalised) was -0.176% (inactive).

On to `O=C(c1cccnc1)N1C[C@H]2[C@@H](c3ccccc31)[C@@H](CO)N2C(=O)Nc1ccccc1F`, for which the activity (Tm shift, normalised) is -0.686% (inactive).

With `Nc1nonc1-n1nnc(C(=O)N/N=C/c2c[nH]c3ccccc23)c1-c1ccccc1`, the activity (Tm shift, normalised) was 0.702% (inactive).

As to `COC(=O)[C@]1(C)N[C@H](CN(C)C(=O)c2ccc(C(C)(C)C)cc2)[C@@H]2C(=O)N(C)C(=O)[C@@H]21`, the activity (Tm shift, normalised) was 0.232% (inactive).

As for `CCC(=O)N1C[C@@H](C)[C@@H](OC)CN(C)C(=O)c2ccc(NC(=O)C3CCCCC3)cc2OC[C@H]1C`, the activity (Tm shift, normalised) was 0.107% (inactive).

Turning to `COc1ccc(NC(=O)Nc2ccc3c(c2)[C@@H]2C[C@H](CC(=O)N4CCCCC4)O[C@H](CO)[C@@H]2O3)cc1`, the activity (Tm shift, normalised) is -0.385% (inactive).

As to `COC(=O)[C@@H]1[C@@H](CO)[C@@H]2Cn3c(ccc(-c4ccc(OC)cc4)c3=O)[C@@H]2N1C`, the activity (Tm shift, normalised) is 0.199% (inactive).

On to `COc1ccc2c3c([nH]c2c1)[C@H](CO)N(Cc1ccccc1)CC31CCN(C(=O)c2ccccn2)CC1`, for which the activity (Tm shift, normalised) is -0.204% (inactive).

`Cc1ccc(NC(=O)CN(C)CC(=O)Nc2cccc(F)c2)cc1[N+](=O)[O-]`: the activity (Tm shift, normalised) was 43.3% (active).

On to `C[C@@H]1CN([C@@H](C)CO)C(=O)c2cc(N(C)C)ccc2O[C@@H](C)CCCCO[C@H]1CN(C)C(=O)CCCN(C)C`, for which the activity (Tm shift, normalised) is -1.35% (inactive).

`CCCOc1ccc(-c2c(C(=O)N/N=C/c3ccco3)nnn2-c2nonc2N)cc1`: the activity (Tm shift, normalised) was -0.098% (inactive).

With `CO[C@@H]1CN(C)C(=O)c2ccc(NC(=O)NC(C)C)cc2OC[C@H](C)N(Cc2ccc(-c3ccccn3)cc2)C[C@H]1C`, the activity (Tm shift, normalised) was 0.425% (inactive).

Take `Cc1cccc(C)c1OCC(=O)NC(Cc1c[nH]c2ccccc12)C(=O)O` (configuration not stated): the activity (Tm shift, normalised) was -0.152% (inactive).

As to `O=C(NCCO)c1cccc(-c2cccc3nccn23)c1`, the activity (Tm shift, normalised) was -0.228% (inactive).

Consider `COCC(=O)N1CC2(C1)CN(C(=O)COC)[C@@H](CO)c1c2c2ccc(OC)cc2n1C`, for which the activity (Tm shift, normalised) is -0.043% (inactive).

For `CN(C)C(=O)C[C@H]1CC[C@@H](NC(=O)C2CC2)[C@@H](CO)O1`, the activity (Tm shift, normalised) was -0.057% (inactive).

`c1cc(-c2ccc3[nH]ccc3c2)n2ccnc2c1`: the activity (Tm shift, normalised) is 43.4% (active).

Consider `COc1ccc(S(=O)(=O)N(C)C[C@@H]2OCCCC[C@@H](C)Oc3ccc(NC(=O)c4ccccc4)cc3C(=O)N([C@@H](C)CO)C[C@H]2C)cc1`, for which the activity (Tm shift, normalised) is 0.83% (inactive).

For the compound `Oc1cccc2cc(-c3ccncc3)cnc12`, the activity (Tm shift, normalised) was 43.2% (active).

On to `Cc1ccc(S(=O)(=O)N2C[C@@H](O)COC[C@@H]3O[C@H](CC(=O)NCCCN(C)C)CC[C@H]32)cc1`, for which the activity (Tm shift, normalised) was 0.016% (inactive).

As to `Cc1ccc(OCC(=O)NC(C)c2ccccc2)c([N+](=O)[O-])n1` (configuration not stated), the activity (Tm shift, normalised) is 43.5% (active).

In the case of `COc1ccc(-n2c(C)cc(C(=O)COC(=O)c3cc(OC)c(OC)cc3NC(=O)c3cccs3)c2C)cc1`, the activity (Tm shift, normalised) was 43.4% (active).

As for `COc1ccc2c(C)cc(SCC(=O)NCC3CCCO3)nc2c1` (configuration not stated), the activity (Tm shift, normalised) was 0.011% (inactive).

Take `COc1ccc(CNC(=O)CCN2C(=O)c3ccccc3C2=O)cc1`: the activity (Tm shift, normalised) is -0.249% (inactive).

For `C[C@@H]1CN([C@H](C)CO)C(=O)Cc2cc(NS(=O)(=O)c3cccs3)ccc2O[C@@H]1CN(C)C(=O)Nc1ccc(F)cc1`, the activity (Tm shift, normalised) was 0.051% (inactive).

For `Cc1cccc(S(=O)(=O)N2C[C@@H](O)COC[C@H]3O[C@H](CC(=O)Nc4ccc(-c5ccccc5)cc4)CC[C@@H]32)c1`, the activity (Tm shift, normalised) is 1.98% (active).

Regarding `C[C@@H]1CN([C@H](C)CO)C(=O)c2cc(NS(=O)(=O)c3cn(C)cn3)ccc2O[C@@H](C)CCCCO[C@@H]1CN(C)C(=O)CCC(F)(F)F`, the activity (Tm shift, normalised) was -0.484% (inactive).

As to `O=C(NCC1CCCCC1)NCC1CCCCC1`, the activity (Tm shift, normalised) is 0.197% (inactive).

As to `CNC(=O)/C(C#N)=C/c1c(F)cccc1Cl`, the activity (Tm shift, normalised) is 0.243% (inactive).

On to `CC(=O)N(C)C[C@@H]1Oc2cc(-c3ccncc3)ccc2S(=O)(=O)N([C@@H](C)CO)C[C@H]1C`, for which the activity (Tm shift, normalised) was -0.496% (inactive).

As to `CCOc1ccc(NC(=O)CC2C(=O)N(c3ccccc3)C(=O)N2CCOC)cc1` (configuration not stated), the activity (Tm shift, normalised) is -0.014% (inactive).

Regarding `O=C(COC(=O)c1ccc2c(c1)OCCO2)NCc1ccccc1Cl`, the activity (Tm shift, normalised) was -0.43% (inactive).

Take `Cc1ccc(S(=O)(=O)Nc2ccc3c(c2)C(=O)N([C@H](C)CO)C[C@H](C)[C@@H](CN(C)C(=O)NC(C)C)OCCCC[C@@H](C)O3)cc1`: the activity (Tm shift, normalised) was 0.879% (inactive).

As to `O=C(c1ccc(F)cc1)n1cc(C(=S)N2CCOCC2)c2ccccc21`, the activity (Tm shift, normalised) was 43.1% (active).

With `Cc1ccc(S(=O)(=O)N[C@H]2CCC[C@@H]2O)cc1`, the activity (Tm shift, normalised) is -0.275% (inactive).
